Measurements published in PubChem BioAssay AID1159580 (chemical genetic matrix, 2015).
Among all 5,500 compounds or so, about 2,000 (36%) were called active. Roughly 18% stayed inconclusive and do not appear here. Rule as the data show it: active = normalized growth mostly below about 0.91 (no sharp cut-off); inconclusive = no clear call, values can overlap the other calls; inactive = mostly above about 0.92. The list shows a part of the results.

Experiment: chemical genetic growth profiling, strain panel (AID 1159580);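 also: tested at 20 µM; growth read once vehicle control cultures reached saturation at 30 °C; 1 = growth at the plate median or of vehicle wells; lower values mean less growth of the strain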
Details: growth OD

Measured: normalized growth

CO[C@@H]1[C@@H](OC(N)=O)[C@@H](O)[C@H](Oc2ccc3c(O)c(NC(=O)c4ccc(O)c(CC=C(C)C)c4)c(=O)oc3c2C)OC1(C)C
inactive: S. cerevisiae deletion strains, locus YJR043C, strain POL32, hits give low values 1 | S. cerevisiae deletion strains, locus YJR066W, strain TOR1, hits give low values 0.896 | S. cerevisiae deletion strains, locus YJR075W, strain HOC1, hits give low values 1.02 | S. cerevisiae deletion strains, locus YKL009W, strain mrt4, hits give low values 0.96 | S. cerevisiae deletion strains, locus YKL085W, strain MDH1 (second series), hits give low values 0.949 | S. cerevisiae deletion strains, locus YKL085W, strain MDH1, hits give low values 0.949 | S. cerevisiae deletion strains, locus YKL160W, strain elf1, hits give low values 1.03 | S. cerevisiae deletion strains, locus YKL190W, strain CNB1, hits give low values 0.993 | S. cerevisiae deletion strains, locus YKR001C, strain vps1, hits give low values 0.99 | S. cerevisiae deletion strains, locus YKR026C, strain gcn3, hits give low values 1.04 | S. cerevisiae deletion strains, locus YKR091W, strain srl3, hits give low values 1.03 | S. cerevisiae deletion strains, locus YLL001W, strain dnm1, hits give low values 1.04 | S. cerevisiae deletion strains, locus YLL026W, hits give low values 1.04 | S. cerevisiae deletion strains, locus YLL041C, strain sdh2, hits give low values 1.02 | S. cerevisiae deletion strains, locus YLR027C, strain aat2, hits give low values 1.03 | S. cerevisiae deletion strains, locus YLR039C, strain RIC1, hits give low values 0.962 | S. cerevisiae deletion strains, locus YLR058C, strain SHM2, hits give low values 1.01 | S. cerevisiae deletion strains, locus YLR102C, strain apc9, hits give low values 0.993 | S. cerevisiae deletion strains, locus YLR221C, strain rsa3, hits give low values 1.02 | S. cerevisiae deletion strains, locus YLR258W, strain gsy2, hits give low values 1.03 | S. cerevisiae deletion strains, locus YLR262C, strain YPT6 (second series), hits give low values 1.02 | S. cerevisiae deletion strains, locus YLR262C, strain YPT6, hits give low values 0.968 | S. cerevisiae deletion strains, locus YLR268W, strain sec22, hits give low values 0.955 | S. cerevisiae deletion strains, locus YLR320W, strain mms22, hits give low values 1.04 | S. cerevisiae deletion strains, locus YLR330W, strain CHS5, hits give low values 1.03 | S. cerevisiae deletion strains, locus YLR342W, strain FKS1 (second series), hits give low values 1.04 | S. cerevisiae deletion strains, locus YLR342W, strain FKS1, hits give low values 1.03 | S. cerevisiae deletion strains, locus YLR357W, strain rsc2, hits give low values 1.05 | S. cerevisiae deletion strains, locus YLR370C, strain arc18, hits give low values 1.03 | S. cerevisiae deletion strains, locus YLR371W, strain rom2, hits give low values 0.979 | S. cerevisiae deletion strains, locus YLR384C, strain iki3, hits give low values 1.04 | S. cerevisiae deletion strains, locus YLR418C, strain cdc73, hits give low values 1 | S. cerevisiae deletion strains, locus YML016C, strain PPZ1, hits give low values 1.02 | S. cerevisiae deletion strains, locus YML032C, strain rad52, hits give low values 0.99 | S. cerevisiae deletion strains, locus YML120C, strain ndi1, hits give low values 1.02 | S. cerevisiae deletion strains, locus YML124C, strain tub3, hits give low values 1 | S. cerevisiae deletion strains, locus YMR058W, strain fet3, hits give low values 1.03 | S. cerevisiae deletion strains, locus YMR078C, strain ctf18, hits give low values 0.997 | S. cerevisiae deletion strains, locus YMR125W, strain sto1, hits give low values 1.02 | S. cerevisiae deletion strains, locus YMR129W, hits give low values 1.03 | S. cerevisiae deletion strains, locus YMR205C, strain PFK2, hits give low values 1.05 | S. cerevisiae deletion strains, locus YMR223W, strain ubp8, hits give low values 1.03 | S. cerevisiae deletion strains, locus YMR231W, strain pep5, hits give low values 1.03 | S. cerevisiae deletion strains, locus YMR307W, strain GAS1, hits give low values 1.02 | S. cerevisiae deletion strains, locus YNL067W, strain RPL9B, hits give low values 0.989 | S. cerevisiae deletion strains, locus YNL071W, strain lat1, hits give low values 1.04 | S. cerevisiae deletion strains, locus YNL128W, strain TEP1, hits give low values 0.945 | S. cerevisiae deletion strains, locus YNL183C, strain NPR1, hits give low values 0.847 | S. cerevisiae deletion strains, locus YNL209W, strain ssb2, hits give low values 1.04 | S. cerevisiae deletion strains, locus YNL233W, strain BNI4, hits give low values 1.02 | S. cerevisiae deletion strains, locus YNL248C, strain rpa49, hits give low values 1.02 | S. cerevisiae deletion strains, locus YNL250W, strain rad50, hits give low values 0.956 | S. cerevisiae deletion strains, locus YNL271C, strain bni1, hits give low values 0.986 | S. cerevisiae deletion strains, locus YNL298W, strain CLA4, hits give low values 0.997 | S. cerevisiae deletion strains, locus YNL307C, strain MCK1, hits give low values 0.991 | S. cerevisiae deletion strains, locus YNL322C, strain KRE1 (second series), hits give low values 1.01 | S. cerevisiae deletion strains, locus YNR049C, strain mso1, hits give low values 1.04 | S. cerevisiae deletion strains, locus YNR052C, strain pop2, hits give low values 0.978 | S. cerevisiae deletion strains, locus YOL006C, strain TOP1, hits give low values 0.965 | S. cerevisiae deletion strains, locus YOL012C, strain htz1 1 | S. cerevisiae deletion strains, locus YOL147C, strain pex11, hits give low values 1.01 | S. cerevisiae deletion strains, locus YOR001W, strain rrp6, hits give low values 0.979 | S. cerevisiae deletion strains, locus YOR061W, strain CKA2, hits give low values 1.01 | S. cerevisiae deletion strains, locus YOR069W, strain VPS5, hits give low values 1.01 | S. cerevisiae deletion strains, locus YOR070C, strain gyp1, hits give low values 1.03 | S. cerevisiae deletion strains, locus YOR080W, strain dia2, hits give low values 1.04 | S. cerevisiae deletion strains, locus YOR083W, strain WHI5, hits give low values 1.03 | S. cerevisiae deletion strains, locus YOR106W, strain vam3, hits give low values 1.02 | S. cerevisiae deletion strains, locus YOR136W, strain idh2, hits give low values 1 | S. cerevisiae deletion strains, locus YOR144C, strain elg1, hits give low values 1 | S. cerevisiae deletion strains, locus YOR184W, strain ser1, hits give low values 0.987 | S. cerevisiae deletion strains, locus YOR231W, strain MKK1, hits give low values 0.882 | S. cerevisiae deletion strains, locus YOR265W, strain rbl2, hits give low values 1.02 | S. cerevisiae deletion strains, locus YOR270C, strain vph1, hits give low values 0.927 | S. cerevisiae deletion strains, locus YOR290C, strain snf2, hits give low values 1.05 | S. cerevisiae deletion strains, locus YOR316C, strain cot1, hits give low values 0.987 | S. cerevisiae deletion strains, locus YPL051W, strain arl3, hits give low values 1.05 | S. cerevisiae deletion strains, locus YPL055C, strain LGE1, hits give low values 0.991 | S. cerevisiae deletion strains, locus YPL078C, strain atp4, hits give low values 1.02 | S. cerevisiae deletion strains, locus YPL106C, strain sse1, hits give low values 1.05 | S. cerevisiae deletion strains, locus YPL240C, strain hsp82, hits give low values 1.02 | S. cerevisiae deletion strains, locus YPL256C, strain CLN2, hits give low values 0.861 | S. cerevisiae deletion strains, locus YPR119W, strain clb2, hits give low values 1.01 | S. cerevisiae deletion strains, locus YPR141C, strain kar3, hits give low values 0.962 | S. cerevisiae deletion strains, locus YPR163C, strain tif3, hits give low values 0.996 | S. cerevisiae deletion strains, locus YPR167C, strain met16, hits give low values 0.999 | S. cerevisiae deletion strains, strain wtn01, hits give low values 0.984 | S. cerevisiae strains, strain wild type, hits give low values 1.02
active: S. cerevisiae deletion strains, locus YKL068W, hits give low values 0.925 | S. cerevisiae deletion strains, locus YLR113W, strain HOG1, hits give low values 0.793
